Compounds with a hit are over-represented: about 19% of the library has one in this group of screens.
IL1B secr inh: blocks inflammasome-driven IL-1 beta release; activity change, % at 57.5 µM; THP-1 LPS/ATP IL-1B secretion, AlphaLISA, 16 h; stronger effect = lower value; actives 4.7% (n = 360,000); AID 743279; in the data active means activity change below about -50%; inconclusive means mostly about -30% to -49%; further: on the % scale 0 is the no-effect control and ±100 the full control effect
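Secreted IL-1B measured by AlphaLISA bead assay after 16 h compound exposure of THP-1 cells; compounds (final up to 57.5 uM) added 1 h before LPS (250 ng/mL) and ATP (1.25 mM) stimulation; lower signal means less secretion.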
TDP1 cell noCPT: qHTS for Inhibitors of human tyrosyl-DNA phosphodiesterase 1 (TDP1): qHTS in cells in absence of CPT; DT40 Tdp1-/- hTDP1 cells, no CPT, ATP luminescence, 48 h; Potency, µM (doses to about 46.2 µM), without a hit: top-dose activity change, negative = growth inhibition, hits mostly inhibitors; actives 15% (n = 420,000); further: potency means the concentration at half of the fitted maximal effect; on the % scale 0 is the no-effect control and ±100 the full control effect; nearly all actives have a fitted effect of over 55% in size
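Luminescent ATP content (CellTiter-Glo) served as the growth readout. Knockout chicken DT40 cells expressing human TDP1 were exposed to compounds without camptothecin for a minimum 48 hr at 37 °C.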
HepG2 viability: counter-screen for TGF-b inhibitors: cytotoxicity in HepG2 cells; actives 0.76% (n = 410,000); Potency, µM (top dose mostly 46.1 µM), for inactives: top-dose activity change, negative = cytotoxicity, actives largely listed as cytotoxic; AID 588856; HepG2 CAGA-GFP viability, ATP luminescence, 18 h; further: potency means the concentration at half of the fitted maximal effect
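HepG2 CAGA-GFP cells (1000/well, DMEM with 1% FBS) received compound, then TGF-beta at 500 pg/mL final, and were incubated 18 hours at 37 degrees C. Viability was read by CellTiter-Glo luminescence. Media-only wells were set as complete cell-killing and DMSO as no toxicity.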
TGFb SMAD3 inh: TGF-b pathway inhibition; HepG2 CAGA-GFP TGF-b/SMAD3 reporter, GFP fluorescence, 18 h; TGF-beta stimulated, 500 pg/mL final; Potency, µM (top dose mostly 46.1 µM), for inactives: top-dose activity, negative = inhibition, usual class: inhibitors; actives 1.2% (n = 410,000); AID 588855; further: potency means the concentration at half of the fitted maximal effect; on the % scale 0 is the no-effect control and ±100 the full control effect; nearly all actives have a fitted effect of over 65% in size
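TGF-beta reporter screen: HEPG2 CAGA-GFP, 1% FBS, 500 pg/mL TGF-beta final, 18 h; per-cell GFP summed per well; curves fitted and categorized by class.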
S-ASM inh: human S-ASM enzyme inhibition | P17405 | placental ASM, HMU-PC fluorogenic substrate, 60 min | Potency, µM (doses to about 57.5 µM), for inactives: at the top dose activity change, negative = inhibition, usual class: inhibitors | actives 0.006% (n = 340,000); further: potency means the concentration at half of the fitted maximal effect
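Fluorogenic HMU-PC substrate (9 uM final) is turned over by placental ASM in 60 min at 37 C after a 10 min compound preincubation. Reaction ended by alkaline stop (pH 10), with fluorescence read at 386/447 nm.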
DT40 TDP1 CPT: growth inhibition of DT40 Tdp1-/-;hTDP1 cells with camptothecin (screen for TDP1 inhibitors); chicken DT40 Tdp1-/-;hTDP1 cells + 20 nM CPT, ATP luminescence, 48 h; Potency, µM (highest dose often 46.2 µM), inactives show at the highest dose activity change, negative = growth inhibition, actives largely listed as inhibitors; actives 12% (n = 420,000); further: potency means the concentration at half of the fitted maximal effect; on the % scale 0 is the no-effect control and ±100 the full control effect; nearly all actives have a fitted effect of over 55% in size
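Cell growth measured by CellTiter-Glo luminescence after a minimum 48 h, 37 C compound exposure with 20 nM CPT in Tdp1-knockout DT40 cells stably expressing hTDP1, seeded 400/well; qHTS titration format.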
The depositor's hits bear a star; ? = inconclusive; nt = no result shown; ! = repeats disagree. Unless noted, the call rests on the fitted dose curve; in most records, active means well fitted curve in the direction sought with a large enough effect; inconclusive means small, poorly fitted or top-dose-only effect, or another doubt; inactive means no such curve, though single readings can be large; an effect the other way counts as inactive or inconclusive.

SMILES	IL1B secr inh	TDP1 cell noCPT	HepG2 viability	TGFb SMAD3 inh	S-ASM inh	DT40 TDP1 CPT
C=CCCC(=O)Nc1nc(C)c(-c2csc(Nc3ccc(Cl)cc3Cl)n2)s1	-21	15µM*	-12%	-25%	-26%	?
COc1cccc(S(=O)(=O)Nc2ccc3sc(C)nc3c2)c1	26	23µM*	-12%	0%	1%	?
CCOC(=O)c1nnn(CC(=O)NC(=O)Nc2ccccc2)c1C(=O)OCC	4	2%	-1%	-9%	-2%	4%
CCOC(=O)N/N=C/c1ccccc1OCc1ccc(Cl)cc1	-22	29µM*	-9%	-1%	-9%	?
O=C(c1cc(S(=O)(=O)N2CCN(c3ccccc3)CC2)ccc1Cl)N1CCCCCCC1	-53*	15µM*	4%	?	-1%	?
Cc1nn(-c2ccccc2)c(C)c1-c1cc(C(=O)N/N=C/c2ccc(O)cc2)[nH]n1	-22	?	-23%	-20%	-1%	26µM*
CCN(CC)CCn1c(O)c(N=O)c2ccccc21	11	-16%	-1%	0%	5%	-5%
O=C(NCCC1CCCCN1S(=O)(=O)c1ccccc1)C(=O)NC1CC1 (stereo not drawn)	-14	-2%	-6%	15%	-3%	1%
Nc1nc2c(ncn2[C@@H]2O[C@H](CNCc3ccc(Oc4cc(-n5cccn5)ncn4)cc3)[C@@H](O)[C@H]2O)c(=O)[nH]1	-1	18%	1%	-3%	nt	-1%
FC(F)(F)c1cccc(-c2nnc(-c3ccccc3)c(N3CCOCC3)n2)c1	-26	16µM*	-44%	67%	-8%	18µM*
Cc1c(C)n(CCc2ccccc2)c2ncnc(NCCO)c12	-22	?	1%	3%	-3%	?
CC(C)CCC(CCNCc1ccccn1)c1ccc(Cl)cc1 (stereo not drawn)	-98*	15µM*	20µM*	0%	0%	-89%
COC(=O)CSc1nnc(-c2ccc(S(=O)(=O)N3CCCC3)cc2)o1	-52*	-11%	12%	1%	1%	14%
CC(=O)c1cccc(NC(=O)c2cc(=O)[nH]c3ccc(S(=O)(=O)N4CCOCC4)cc23)c1	34	-13%	4%	7%	6%	5%
Cc1ccc(Cc2nc3ccccc3nc2SCC(=O)NCCc2ccccc2)cc1	nt	?	-4%	?	nt	?
CCNc1nc(SCC(=O)Nc2ccc(Cl)c(Cl)c2)nc(N(C)C)n1	13	15µM*	-6%	25%	-14%	?
C/C(=N/NS(=O)(=O)c1ccc(C)cc1C)c1c[nH]c2ccccc12	-8	?	-25%	18µM*	-9%	?
COc1ccc(NC(C)=O)cc1NC(=O)c1cccc(S(=O)(=O)N2CCc3ccccc32)c1	-15	-11%	-15%	-4%	-11%	-16%
CCOc1cc(/C=N/NC(=O)c2ccc(CN3CCOCC3)cc2)ccc1OC	0	-24%	1%	-2%	6%	3%
CCCCCOc1ccc(C(=O)N(Cc2ccccc2)C2CCS(=O)(=O)C2)cc1 (stereo not drawn)	nt	21µM*	-43%	?	nt	?
CCN(CC)c1ccc(NC(=O)COc2ccccc2C#N)cc1S(=O)(=O)Nc1ccccc1OC	28	2.3µM*	-28%	-2%	-1%	2.6µM*
COc1ccc(C)cc1NC(=O)CN(c1ccccc1)S(=O)(=O)N(C)C	nt	-27%	-11%	12%	nt	-21%

Assay outcomes as filed in PubChem.
